Most compounds without a hit are left out; they make up all but 10% or so of the library.
JMJD2A Tudor – inhibitors of human JMJD2A Tudor domain | O75164 | Potency, µM (top dose mostly 114 µM), usual class: inhibitors | AID 504339 | hit rate 4.4% among 390,000 | AlphaScreen JMJD2A-Tudor / H3K4me3 peptide binding; also: nearly all actives have a fitted effect of over 50% in size
BAZ2B block – BAZ2B (human) inhibition. Q9UIF8. AlphaScreen BAZ2B-H3K14Ac peptide displacement. Potency, µM (highest dose often 114 µM), most hits filed as inhibitors. hit rate 4.4% among 360,000. AID 504333; also: nearly all actives have a fitted effect of over 60% in size
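Inhibition is scored as reduced AlphaScreen emission. The BAZ2B/b-H3(5-23)K14Ac complex (50 nM each) in PBS pH 7.4, 0.01% Tween-20 meets compound (up to 110 uM) for 30 min at RT before bead addition.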
GLS inh – inhibitors of human glutaminase (GLS). O94925. GLS enzymatic activity, qHTS titration. Potency, µM (series often up to 45.5 µM), usual class: inhibitors. hit rate 0.21% among 410,000
Target sequence (O94925 whole entry, looked up): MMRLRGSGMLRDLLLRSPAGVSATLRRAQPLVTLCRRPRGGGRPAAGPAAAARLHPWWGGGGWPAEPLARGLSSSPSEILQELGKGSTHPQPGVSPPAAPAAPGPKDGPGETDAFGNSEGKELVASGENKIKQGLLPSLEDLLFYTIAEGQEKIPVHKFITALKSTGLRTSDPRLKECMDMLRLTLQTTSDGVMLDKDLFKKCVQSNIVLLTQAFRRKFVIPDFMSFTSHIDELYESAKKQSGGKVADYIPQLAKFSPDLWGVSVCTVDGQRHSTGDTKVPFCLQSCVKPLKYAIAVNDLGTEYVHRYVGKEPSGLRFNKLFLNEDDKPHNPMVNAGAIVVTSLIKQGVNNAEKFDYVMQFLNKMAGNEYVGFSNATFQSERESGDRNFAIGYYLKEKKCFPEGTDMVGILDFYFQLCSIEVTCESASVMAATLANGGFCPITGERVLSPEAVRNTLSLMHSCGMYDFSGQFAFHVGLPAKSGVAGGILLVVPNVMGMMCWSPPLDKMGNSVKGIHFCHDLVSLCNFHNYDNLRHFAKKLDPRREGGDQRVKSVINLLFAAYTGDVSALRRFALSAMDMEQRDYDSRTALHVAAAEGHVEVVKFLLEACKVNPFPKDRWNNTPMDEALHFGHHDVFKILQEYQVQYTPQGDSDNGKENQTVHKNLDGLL
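Read-out is an Amplex red fluorescence increase coupled through glutamate oxidase and HRP, measured before and after 30 min room-temperature incubation. hKGA is in 45 mM KH2PO4 (pH 8.2) with 0.02% Tween-20; glutamine added as 1mM solution.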
HP1b chromo inh – HP1-beta chromodomain-methylated histone interaction inhibition. AID 540317. hit rate 0.56% among 390,000. AlphaScreen HP1-beta / biotin-H3K9me3 peptide binding. P83916. Potency, µM (highest dose often 114 µM), usual class: inhibitors; also: nearly all actives have a fitted effect of over 70% in size
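Compound inhibition of the preformed complex between 50 nM HP1-beta and 50 nM biotinylated H3K9me3 peptide was read by AlphaScreen. Buffer was PBS pH 7.4 with 0.01% Tween-20. Incubations ran 30 min at room temperature, with 10 ug/mL donor/acceptor beads.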
G9a block – inhibitors of human histone lysine methyltransferase G9a; Potency, µM (series often up to 102 µM), usual class: inhibitors; AID 504332; G9a H3K9 monomethylation, AlphaScreen, 2 h; hit rate 8.8% among 350,000; Q96KQ7; also: nearly all actives have a fitted effect of over 75% in size
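AlphaScreen read-out: biotin-H3K9 peptide (500 nM) methylation by 20 nM enzyme with 20 uM SAM, 2 h at room temperature after 15 min compound preincubation; anti-monomethyl H3K9 antibody plus donor/acceptor beads, 10 min dark.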
Of the large screens only hits and unclear results are named; the others gave an inactive call; ! = not confirmed by another sample. Calls follow the shape of the dose curve; as a rule, active = well fitted curve in the direction sought with a large enough effect; inconclusive = small, poorly fitted or top-dose-only effect, or another doubt; inactive = no such curve, though single readings can be large; an effect the other way counts as inactive or inconclusive.

CCC(CC)NCC(O)COc1ccc(Br)cc1 (stereo not given)	JMJD2A Tudor 1µM, BAZ2B block 28µM, HP1b chromo inh inconclusive
CNC(=O)Nc1ccc2snnc2c1	G9a block 50.1µM
Cc1ccc(OCC(O)CN2CCN(c3ccc(C)cc3)CC2)cc1 (stereo not given)	none
COC(=O)CSc1nnc2n(-c3ccc(OC)cc3)c(=O)c3c4c(sc3n12)CCCCC4	none
Cc1ccc(S(=O)(=O)c2nc(-c3ccccc3Cl)oc2N(C)C)cc1	none (no result: G9a block)
COc1ccc(N2CCN(CC(O)COc3ccccc3C(C)(C)C)CC2)cc1 (stereo not given)	JMJD2A Tudor 22.4µM, BAZ2B block 31.6µM, HP1b chromo inh 20µM, G9a block 11.2µM
C=CCN1C(=O)/C(=C2/Sc3ccccc3N2CCCS(=O)(=O)O)SC1=S	BAZ2B block inconclusive, GLS inh inconclusive, HP1b chromo inh inconclusive, G9a block 40µM
CC1=CC(C)=Nc2ccc(C)cc2N1	G9a block 45µM
O=C1c2ccccc2C(c2nnnn2Cc2ccccc2)N1Cc1ccc2c(c1)OCO2 (stereo not given)	none (no result: JMJD2A Tudor, BAZ2B block, HP1b chromo inh, G9a block)
CC1(C)Cc2[nH]c(=S)c(C#N)cc2CO1	JMJD2A Tudor 6.31µM, BAZ2B block 25.1µM, G9a block 0.708µM
COc1cc(/C=C/C(=O)OCC(=O)NC2CC2)cc(S(=O)(=O)N2CCc3ccccc32)c1OC	G9a block 56.2µM
Cc1ccc(S(=O)(=O)N2CCCCC2)cc1NC(=O)CSCC(=O)O	G9a block 50µM
O=C(O)C(Cc1cn[nH]n1)=NO	JMJD2A Tudor 7.9µM, BAZ2B block 25µM, HP1b chromo inh inconclusive, G9a block 6.3µM
CN(C)c1ccc([C@@H]2[C@@H]([N+](=O)[O-])[C@H]3C=Cc4ccccc4N3[C@H]2C(=O)c2ccc(Cl)cc2)cc1	JMJD2A Tudor 45µM, BAZ2B block 32µM, HP1b chromo inh inconclusive, G9a block 7.9µM
Cc1c(C)c2c(OCC(=O)NCC(=O)NCC(=O)O)cc3c(c2oc1=O)CCC(C)(C)O3	JMJD2A Tudor 20µM, GLS inh inconclusive
CCOC(=O)Cc1csc(SCC(=O)Nc2nccs2)n1	G9a block 50µM
Cc1noc(C)c1-c1cncnc1NCc1ccccc1	none (no result: JMJD2A Tudor, BAZ2B block, GLS inh, HP1b chromo inh)
CCCCCCCCCCCCCCCC(=O)OC(CC(=O)O)C[N+](C)(C)C (stereo not given)	G9a block 32µM!
O=C(COCc1cc(-c2ccco2)on1)Nc1cccc(O)c1	none
Cc1ccc(NC(=O)c2ccncc2)cc1S(=O)(=O)N(C)C	G9a block 50µM
Cc1ccc(C)c(SC2=NS(=O)(=O)c3ccccc32)c1	none (no result: BAZ2B block, GLS inh, HP1b chromo inh, G9a block)
CN(C)c1ccc(CN2CCCCCC2)cc1	G9a block inconclusive
Cc1cc2ccccn2c1C(=O)c1ccc(F)cc1	none
Cc1ccc(-n2nc(-c3ccco3)cc2C(=O)O)c(C)c1	JMJD2A Tudor 56µM, BAZ2B block 45µM, G9a block 18µM
Cc1sc(NC(=O)c2ccco2)c(C(Nc2ccccn2)c2ccccc2)c1C (stereo not given)	G9a block 45µM
COc1cc(/C=C2\SC(=S)N(C(C(=O)O)c3ccccc3)C2=O)ccc1O (stereo not given)	BAZ2B block inconclusive, GLS inh inconclusive, HP1b chromo inh inconclusive, G9a block 8.9µM
S=c1[nH]nc(-c2cnccn2)n1-c1ccccc1	JMJD2A Tudor 32µM, BAZ2B block inconclusive, G9a block inconclusive
COc1ccc(Nc2ncccc2C(=O)Nc2ccccc2)cc1	JMJD2A Tudor inconclusive, BAZ2B block 50µM, GLS inh inconclusive, HP1b chromo inh inconclusive, G9a block inconclusive
COCCN1C(=O)C(O)=C(C(C)=O)C1c1ccc(F)cc1 (stereo not given)	JMJD2A Tudor 39.8µM, BAZ2B block 79.4µM, G9a block inconclusive
COc1ccc(-c2ccc(OC)c([C@H]3[C@H]4C=CC[C@@H](C)[C@@H]4C(=O)N3Cc3ccccc3)c2)cc1C	none
Cc1nn(C(C)C(=O)Nc2ccc3c(c2)OCO3)c(C)c1[N+](=O)[O-] (stereo not given)	JMJD2A Tudor inconclusive, BAZ2B block inconclusive (no result: G9a block)
Cc1ccsc1S(=O)(=O)N1CCCC(CCC(=O)NCc2ccccc2F)C1 (stereo not given)	G9a block 79.4µM
Cn1c(=O)c([N+](=O)[O-])c(-n2cnc3ccccc32)c2ccccc21	none
Cc1cccc(C(=O)NCC(=O)OCc2cc(=O)n3nc(C)sc3n2)c1	none
COc1ccc(OC)c(S(=O)(=O)N(C(C)=O)c2ccc3oc(=O)sc3c2)c1	G9a block 35µM
COc1ccc(C(=O)CC2OC(=O)c3ccccc32)cc1OC (stereo not given)	none
COc1ccc(C(=O)CCC(=O)O)c2ccccc12	none (no result: JMJD2A Tudor, BAZ2B block, HP1b chromo inh)
O=[N+]([O-])c1ncccc1OCc1ccc(Cl)c(Cl)c1	none
COc1ccc(Cl)cc1NC(=S)N(Cc1ccccc1C)CC1CCC(C(=O)O)CC1 (stereo not given)	G9a block 28µM
CCOC(=O)Cc1csc(NC(=O)COc2ccc(N(C)S(=O)(=O)c3ccc(C)cc3)cc2)n1	none
O=[N+]([O-])c1ccc(N/N=C/c2ccccc2O)cc1	none
Cc1ccc(NC(=O)CN(C)S(=O)(=O)c2ccc3c(c2)CCC(=O)N3)c(C)c1	none
COC(=O)c1c(NC(=O)c2ccc(S(=O)(=O)N3CCCCC3C)cc2)sc2c1CCN(C(C)C)C2 (stereo not given)	none
Cc1cc(=O)n(CNC(=O)c2ccccc2)c(=S)[nH]1	JMJD2A Tudor 56.2µM
CC(=O)c1ccc(N2CCN(S(=O)(=O)c3ccc4[nH]c5c(c4c3)CCCC5)CC2)cc1	JMJD2A Tudor inconclusive, G9a block inconclusive
Oc1ccccc1N1CCN(c2ccc3ccccc3n2)CC1	GLS inh 10µM
Cc1ccc(C2/C(=C(/O)c3cnn(-c4ccccc4)c3C)C(=O)C(=O)N2CCCN2CCOCC2)o1 (stereo not given)	BAZ2B block 79µM (no result: JMJD2A Tudor, GLS inh, HP1b chromo inh)
CCC(=O)Nc1nc2nc(-c3ccccc3)cc(=O)n2[nH]1	JMJD2A Tudor inconclusive, G9a block 45µM
CCOc1ccc(OCC)c(NC(=O)C(NS(=O)(=O)c2ccc(Br)s2)c2ccccc2)c1 (stereo not given)	none
Cc1cc(C)c(NC(=O)Cc2ccc(-n3c(C)nc4cccnc43)cc2)c(C)c1	none
Cc1occc1-c1nnc(SCC(=O)c2c(N)n(C3CC3)c(=O)[nH]c2=O)n1C	none
COc1ccc(-c2noc(CN3CCCC(OCc4ccccn4)C3)n2)cc1 (stereo not given)	G9a block 50µM
CCOc1ccc(NC(=O)CN(C)C(=O)c2ccc(N3CCCC3)c([N+](=O)[O-])c2)cc1OCC	BAZ2B block inconclusive
Clc1ccc(/C=N/N2CCN(Cc3ccccc3)CC2)cc1	JMJD2A Tudor 56µM, BAZ2B block 45µM, HP1b chromo inh inconclusive, G9a block 50µM
COc1ccc(N=N/C(C(C)=O)=C(/C)O)cc1	none
O=C(O)C1Cc2c([nH]c3ccccc23)C(c2ccc3c(c2)OCO3)N1 (stereo not given)	JMJD2A Tudor inconclusive, G9a block 35µM
COc1ccc(-n2ccnc2SCC(=O)Nc2nnc(C)s2)cc1	none

Screening data: PubChem BioAssay, National Center for Advancing Translational Sciences (NCATS)
